{
  "source": "PubChem BioAssay (NCATS)",
  "note": "Inconclusive results are not listed. Unmarked numbers belong to inactive results. The call rests on the fitted dose curve; in most records, active means well fitted cell-killing curve with a large enough effect; inconclusive means small, poorly fitted or top-dose-only effect, or effect the other way; inactive means flat fitted curve, though single readings scatter.",
  "data": [
    {"assay": "MultiTox-Fluor Cytotoxicity Assay - LYMP1-001 - Dead Cells (AID 946);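 further: cells exposed to compound for 16 h; 0% = DMSO and 100% = tetraoctylammonium bromide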", "conditions": "LYMP1-001 lymphoblastoid cells, dead-cell protease fluorescence; series mostly up to 92.2 µM; cytotoxicity (dead cells): at the top concentration", "description": "NIH Chemical Genomics Center [NCGC]\nNIH Molecular Libraries Screening Centers Network [MLSCN]\nNational Institutes of Environmental Health Sciences [NIEHS]\nNational Toxicology Program [NTP]\nWe have developed a 1536-well cell-based assay for quantitative high throughput screening (qHTS) against a number of cell lines to determine in vitro cytotoxicity of small molecules. This particular assay uses a human lymphoblastoid cell line (LYMP1-001) purchased from Coriell Institute for Medical Research.\nNCGC Assay Protocol Summary:\nThe MultiTox-Fluor Cytotoxicity Assay (Promega) is a homogeneous method to simultaneously measure the relative number of live and dead cells in culture by detecting changes in cell membrane integrity. There are two fluorogenic peptide substrates in the assay reagent. Viable cells are determined when the cell-permeant substrate (GF-AFC) enters the cell and is cleaved by protease from live cells resulting in liberated fluorophore. This live-cell protease activity restricted to viable cells is proportional to cell number. The dead cells are determined by using fluorogenic cell-impermeant peptide substrate (bis-AAF-R110) which cleaved by dead cell proteases leaking from damaged cell membrane.\nUsing the MultiTox-Fluor Cytotoxicity Assay, the relative number of dead cells was measured in the lymphoblastoid cell line with complete culture medium following compound treatment for 16 hours. The assay was performed in opaque black Kalypsys 1536-well plates. In the screen, tetraoctylammonium bromide was used as positive control. Library compounds were measured for their ability to cause acute toxicity in the cell line, as reflected by an increase in dead cell protease activity, in a concentration-dependent manner. Data were normalized to the controls for basal activity (DMSO only) and 100% stimulation (15 uM tetraoctylammonium bromide). AC50 values were determined from concentration-response data modeled with the standard Hill equation.\nqHTS protocol for MultiTox-Fluor Cytotoxicity assay\n[Step] [Parameter] [Value] [Description]\n1. Reagent; 5 uL; 2500 lymphoblastoid cells/well\n2. Time; 5 hr; 37 C incubation\n4. Controls; 23 nL; Tetraoctylammonium bromide 6.4pM to 92 uM\n5. Time; 16 hr; 37 C incubation\n6. Reagent; 5 uL; MuliTox-Fluor Assay reagent\n7. Time; 60 min; Room Temperature\n8. Detection; dead-cell fluorescence (Ex/Em=485/520); EnVision plate reader\nKeywords: cytotoxicity, lymphoblastoid cell line, fluorescence, NTPHTS, NTPHTS_NCGC, NIEHS, EPA, DSSTox, MLSMR, MLSCN, NIH Roadmap, qHTS, NCGC", "units": {"cytotoxicity (dead cells)": "%"}, "values": [
      {"smiles": "O=[N+]([O-])c1cccc2c([N+](=O)[O-])cccc12", "cytotoxicity (dead cells)": 2.13},
      {"smiles": "CCOP(=S)(OCC)SCCSCC", "cytotoxicity (dead cells)": 3.12},
      {"smiles": "Cc1ccc(N)cc1Cl", "cytotoxicity (dead cells)": -15.7},
      {"smiles": "CC(C)(OOC(C)(C)c1ccccc1)c1ccccc1", "cytotoxicity (dead cells)": 3.33},
      {"smiles": "Oc1cccc(Cl)c1", "cytotoxicity (dead cells)": 2.54},
      {"smiles": "C=C(C)CCl", "cytotoxicity (dead cells)": -5.34},
      {"smiles": "Cc1cccc(C)c1N", "cytotoxicity (dead cells)": -5.88},
      {"smiles": "CCCC[N+](=O)[O-]", "cytotoxicity (dead cells)": -3.21},
      {"smiles": "Cc1ccc([N+](=O)[O-])cc1", "cytotoxicity (dead cells)": -2.32},
      {"smiles": "O=[N+]([O-])c1ccc(Cl)c(Cl)c1Cl", "cytotoxicity (dead cells)": -9.9},
      {"smiles": "N#CCc1ccccc1", "cytotoxicity (dead cells)": 2.67},
      {"smiles": "Cc1ccc2c(C)cccc2c1", "cytotoxicity (dead cells)": -26},
      {"smiles": "CCCCC(CC)COC(=O)c1ccc(C(=O)OCC(CC)CCCC)c(C(=O)OCC(CC)CCCC)c1", "note": "(stereo not given)", "cytotoxicity (dead cells)": 6.55},
      {"smiles": "OCCCCO", "cytotoxicity (dead cells)": -1.14},
      {"smiles": "Cc1coc2c1CCC(C)C2", "note": "(stereo not given)", "cytotoxicity (dead cells)": -9.03},
      {"smiles": "N#CCBr", "cytotoxicity (dead cells)": -14.9},
      {"smiles": "ClCCCCl", "cytotoxicity (dead cells)": 8.3},
      {"smiles": "ClCC(Cl)CCl", "cytotoxicity (dead cells)": -4.52},
      {"smiles": "CCC/C=N/O", "cytotoxicity (dead cells)": -2.95},
      {"smiles": "Nc1cc(Cl)ccc1O", "cytotoxicity (dead cells)": 3.56},
      {"smiles": "CCCN(CCC)c1c([N+](=O)[O-])cc(C(F)(F)F)cc1[N+](=O)[O-]", "cytotoxicity (dead cells)": -1.5},
      {"smiles": "Nc1ccc(Oc2ccc(N)cc2)cc1", "cytotoxicity (dead cells)": -9.45},
      {"smiles": "OCCOCCO", "cytotoxicity (dead cells)": -5.25},
      {"smiles": "O=C(O)c1cc(Cl)ccc1Cl", "cytotoxicity (dead cells)": -7.24},
      {"smiles": "CCN(CC)CCO", "cytotoxicity (dead cells)": 3.53},
      {"smiles": "O=C(O)C(Cl)Br", "note": "(stereo not given)", "cytotoxicity (dead cells)": 1.66},
      {"smiles": "C=CCOCC1CO1", "note": "(stereo not given)", "cytotoxicity (dead cells)": -2.48},
      {"smiles": "O=Cc1ccc2c(c1)OCO2", "cytotoxicity (dead cells)": -19.5},
      {"smiles": "CN(C)c1ccc(N(C)C)cc1", "cytotoxicity (dead cells)": 3.41},
      {"smiles": "Brc1ccc(Oc2ccc(Br)cc2Br)c(Br)c1", "cytotoxicity (dead cells)": 9.45},
      {"smiles": "Cl/C=C\\Cl", "cytotoxicity (dead cells)": -8.09},
      {"smiles": "Nc1ccc([N+](=O)[O-])cc1[N+](=O)[O-]", "cytotoxicity (dead cells)": -1.52},
      {"smiles": "Cc1ccc(N)c(C)c1", "cytotoxicity (dead cells)": -10.2},
      {"smiles": "O=Cc1ccc(Cl)cc1Cl", "cytotoxicity (dead cells)": 10},
      {"smiles": "Clc1cccc(Cl)c1", "cytotoxicity (dead cells)": 1.91},
      {"smiles": "Cc1cc(N=Nc2ccccc2C)ccc1N", "cytotoxicity (dead cells)": -26},
      {"smiles": "C=CCCl", "cytotoxicity (dead cells)": -20.7},
      {"smiles": "CC(Cl)CCl", "note": "(stereo not given)", "cytotoxicity (dead cells)": 8.05},
      {"smiles": "CCSC(=O)N1CCCCCC1", "cytotoxicity (dead cells)": 0.188},
      {"smiles": "Cl/C=C/CCl", "cytotoxicity (dead cells)": 9.65}
    ]}
  ]
}
